# According to the supplement of paper PMC8728848:
# About 410 targets per protein were measured; listed, in parts, are those with the strongest signals and a random draw of the rest.
# How the values were obtained:
# Assay in all cases: glycan array binding signal (z-score within array); higher = stronger binding
# Settings in all cases: glycan notation: IUPAC condensed, linker removed
# [1] = molecular target: Fuc(a1-2)Gal(b1-4)[Fuc(a1-3)]GlcNAc(b1-2)[Fuc(a1-2)Gal(b1-4)[Fuc(a1-3)]GlcNAc(b1-4)]Man(a1-3)[Fuc(a1-2)Gal(b1-4)[Fuc(a1-3)]GlcNAc(b1-2)Man(a1-6)]Man(b1-4)GlcNAc(b1-4)GlcNAc
# How it was run: (§1)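 Glycan array data came from 3228 arrays in the Consortium for Functional Glycomics database, and only arrays with an available protein sequence were kept. Glycan names were put into IUPAC-condensed notation, and columns mapping to the same glycan were averaged. The binding signal is a within-array Z-score, averaged across arrays of one protein sequence run at different concentrations or buffers and across linkers. A negative Z-score can be read as non-binding.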
# [2] = molecular target: Fuc(a1-2)[Gal(a1-3)]Gal(b1-3)GalNAc(b1-3)Gal(a1-4)Gal(b1-4)Glc
# How it was run: as §1
# [3] = molecular target: Fuc(a1-2)[Gal(a1-3)]Gal(b1-3)GlcNAc(b1-2)Man(a1-3)[Fuc(a1-2)[Gal(a1-3)]Gal(b1-3)GlcNAc(b1-2)Man(a1-6)]Man(b1-4)GlcNAc(b1-4)GlcNAc
# How it was run: as §1
# [4] = molecular target: Fuc(a1-2)[Gal(a1-3)]Gal(b1-4)[Fuc(a1-3)]Glc
# How it was run: as §1
# [5] = molecular target: Fuc(a1-2)[GalNAc(a1-3)]Gal(b1-3)GlcNAc(b1-3)GalNAc
# How it was run: as §1
# [6] = molecular target: Fuc(a1-2)[GalNAc(a1-3)]Gal(b1-4)GlcNAc(b1-2)Man(a1-3)[Fuc(a1-2)[GalNAc(a1-3)]Gal(b1-4)GlcNAc(b1-2)Man(a1-6)]Man(b1-4)GlcNAc(b1-4)GlcNAc
# How it was run: as §1
# [7] = molecular target: Fuc(a1-3)GlcNAc
# How it was run: as §1
# [8] = molecular target: Fuc(a1-3)[Gal(b1-4)]GlcNAc(b1-3)Gal(b1-4)[Fuc(a1-3)]GlcNAc
# How it was run: as §1
# [9] = molecular target: Fuc(a1-3)[Gal(b1-4)]GlcNAc6S
# How it was run: as §1
# [10] = molecular target: Gal(a1-3)Gal(b1-4)GlcNAc(b1-2)Man(a1-3)[Gal(a1-3)Gal(b1-4)GlcNAc(b1-2)Man(a1-6)]Man(b1-4)GlcNAc(b1-4)GlcNAc
# How it was run: as §1
# [11] = molecular target: Gal(a1-3)Gal(b1-4)[Fuc(a1-3)]GlcNAc
# How it was run: as §1
# [12] = molecular target: Gal(a1-3)Gal(b1-4)[Fuc(a1-3)]GlcNAc(b1-2)Man(a1-3)[Gal(a1-3)Gal(b1-4)[Fuc(a1-3)]GlcNAc(b1-2)Man(a1-6)]Man(b1-4)GlcNAc(b1-4)GlcNAc
# How it was run: as §1
# [13] = molecular target: Gal(a1-4)Gal(b1-4)Glc
# How it was run: as §1
# [14] = molecular target: Gal(b1-3)GlcNAc
# How it was run: as §1
# [15] = molecular target: Gal(b1-3)GlcNAc(b1-2)Man(a1-3)[GlcNAc(b1-4)][Gal(b1-3)GlcNAc(b1-2)Man(a1-6)]Man(b1-4)GlcNAc(b1-4)GlcNAc
# How it was run: as §1
# [16] = molecular target: Gal(b1-4)GlcNAc(b1-3)Gal(b1-4)GlcNAc(b1-2)Man(a1-3)[Gal(b1-4)GlcNAc(b1-3)Gal(b1-4)GlcNAc(b1-2)Man(a1-6)]Man(b1-4)GlcNAc(b1-4)GlcNAc
# How it was run: as §1
# [17] = molecular target: Gal(b1-4)GlcNAc(b1-3)Gal(b1-4)GlcNAc(b1-3)Gal(b1-4)GlcNAc(b1-2)Man(a1-3)[Gal(b1-4)GlcNAc(b1-3)Gal(b1-4)GlcNAc(b1-3)Gal(b1-4)GlcNAc(b1-2)Man(a1-6)]Man(b1-4)GlcNAc(b1-4)GlcNAc
# How it was run: as §1
# [18] = molecular target: Gal(b1-4)GlcNAc(b1-3)Gal(b1-4)GlcNAc(b1-3)Gal(b1-4)GlcNAc(b1-3)Gal(b1-4)GlcNAc(b1-3)Gal(b1-4)GlcNAc(b1-2)Man(a1-3)[Gal(b1-4)GlcNAc(b1-3)Gal(b1-4)GlcNAc(b1-3)Gal(b1-4)GlcNAc(b1-3)Gal(b1-4)GlcNAc(b1-3)Gal(b1-4)GlcNAc(b1-2)Man(a1-6)]Man(b1-4)GlcNAc(b1-4)GlcNAc
# How it was run: as §1
# [19] = molecular target: Gal3S(b1-4)[Fuc(a1-3)]Glc6S
# How it was run: as §1
# [20] = molecular target: Gal3S(b1-4)[Fuc(a1-3)]GlcNAc
# How it was run: as §1
# [21] = molecular target: Gal3S6S(b1-4)GlcNAc
# How it was run: as §1
# [22] = molecular target: Gal6S(b1-4)GlcNAc6S
# How it was run: as §1
# [23] = molecular target: GalNAc(b1-6)GalNAc
# How it was run: as §1
# [24] = molecular target: GlcNAc(a1-4)Gal(b1-4)GalNAc
# How it was run: as §1
# [25] = molecular target: GlcNAc(a1-4)Gal(b1-4)GlcNAc
# How it was run: as §1
# [26] = molecular target: GlcNAc(b1-2)Man(a1-3)[GlcNAc(b1-4)][GlcNAc(b1-2)Man(a1-6)]Man(b1-4)GlcNAc(b1-4)[Fuc(a1-6)]GlcNAc
# How it was run: as §1
# [27] = molecular target: GlcNAc(b1-3)Gal(b1-4)GlcNAc(b1-2)Man(a1-3)[GlcNAc(b1-3)Gal(b1-4)GlcNAc(b1-2)Man(a1-6)]Man(b1-4)GlcNAc(b1-4)[Fuc(a1-6)]GlcNAc
# How it was run: as §1
# [28] = molecular target: GlcNAc(b1-3)Gal(b1-4)GlcNAc(b1-3)Gal(b1-4)GlcNAc(b1-3)Gal(b1-4)GlcNAc(b1-2)Man(a1-3)[GlcNAc(b1-3)Gal(b1-4)GlcNAc(b1-3)Gal(b1-4)GlcNAc(b1-3)Gal(b1-4)GlcNAc(b1-2)Man(a1-6)]Man(b1-4)GlcNAc(b1-4)[Fuc(a1-6)]GlcNAc
# How it was run: as §1
# [29] = molecular target: GlcNAc(b1-3)Gal(b1-4)GlcNAc(b1-3)Gal(b1-4)GlcNAc(b1-3)Gal(b1-4)GlcNAc(b1-2)[GlcNAc(b1-3)Gal(b1-4)GlcNAc(b1-3)Gal(b1-4)GlcNAc(b1-3)Gal(b1-4)GlcNAc(b1-6)]Man(a1-6)[GlcNAc(b1-3)Gal(b1-4)GlcNAc(b1-3)Gal(b1-4)GlcNAc(b1-3)Gal(b1-4)GlcNAc(b1-2)Man(a1-3)]Man(b1-4)GlcNAc(b1-4)[Fuc(a1-6)]GlcNAc
# How it was run: as §1
# [30] = molecular target: Neu5Ac(a2-3)Gal(b1-3)GalNAc(b1-4)[Neu5Ac(a2-3)]Gal(b1-4)Glc
# How it was run: as §1
# [31] = molecular target: Neu5Ac(a2-3)Gal(b1-3)GalNAc(b1-4)[Neu5Ac(a2-8)Neu5Ac(a2-3)]Gal(b1-4)Glc
# How it was run: as §1
# [32] = molecular target: Neu5Ac(a2-3)Gal(b1-3)GlcNAc(b1-2)[Neu5Ac(a2-3)Gal(b1-3)GlcNAc(b1-4)]Man(a1-6)[Neu5Ac(a2-3)Gal(b1-3)GlcNAc(b1-2)Man(a1-3)]Man(b1-4)GlcNAc(b1-4)GlcNAc
# How it was run: as §1
# [33] = molecular target: Neu5Ac(a2-3)Gal(b1-4)GlcNAc(b1-3)Gal(b1-4)GlcNAc(b1-2)Man(a1-3)[Neu5Ac(a2-3)Gal(b1-4)GlcNAc(b1-3)Gal(b1-4)GlcNAc(b1-2)Man(a1-6)]Man(b1-4)GlcNAc(b1-4)GlcNAc
# How it was run: as §1
# [34] = molecular target: Neu5Ac(a2-3)Gal(b1-4)GlcNAc(b1-3)Gal(b1-4)GlcNAc(b1-3)Gal(b1-4)GlcNAc(b1-2)Man(a1-3)[Neu5Ac(a2-3)Gal(b1-4)GlcNAc(b1-3)Gal(b1-4)GlcNAc(b1-3)Gal(b1-4)GlcNAc(b1-2)Man(a1-6)]GalNAc
# How it was run: as §1
# [35] = molecular target: Neu5Ac(a2-3)Gal(b1-4)[Fuc(a1-3)]GlcNAc(b1-3)GalNAc
# How it was run: as §1
# [36] = molecular target: Neu5Ac(a2-3)[GalNAc(b1-4)]Gal(b1-4)Glc
# How it was run: as §1
# [37] = molecular target: Neu5Ac(a2-6)Gal(b1-4)GlcNAc(b1-2)[Neu5Ac(a2-6)Gal(b1-4)GlcNAc(b1-6)]Man(a1-6)[Neu5Ac(a2-6)Gal(b1-4)GlcNAc(b1-2)Man(a1-3)][GlcNAc(b1-4)]Man(b1-4)GlcNAc(b1-4)GlcNAc
# How it was run: as §1
# [38] = molecular target: Neu5Ac(a2-6)Gal(b1-4)GlcNAc(b1-3)Gal(b1-4)GlcNAc
# How it was run: as §1
# [39] = molecular target: Neu5Ac(a2-6)Gal(b1-4)GlcNAc(b1-3)Gal(b1-4)GlcNAc(b1-3)Gal(b1-4)GlcNAc(b1-2)Man(a1-3)[Neu5Ac(a2-6)Gal(b1-4)GlcNAc(b1-3)Gal(b1-4)GlcNAc(b1-3)Gal(b1-4)GlcNAc(b1-2)Man(a1-6)]GalNAc
# How it was run: as §1
# [40] = molecular target: Neu5Ac(a2-6)Gal(b1-4)GlcNAc(b1-3)Gal(b1-4)GlcNAc(b1-3)[Neu5Ac(a2-6)Gal(b1-4)GlcNAc(b1-3)Gal(b1-4)GlcNAc(b1-6)]GalNAc
# How it was run: as §1
# [41] = molecular target: Neu5Ac(a2-6)Gal(b1-4)GlcNAc(b1-3)Gal(b1-4)[Fuc(a1-3)]GlcNAc(b1-3)Gal(b1-4)[Fuc(a1-3)]GlcNAc
# How it was run: as §1
# [42] = molecular target: Neu5Ac(a2-8)Neu5Ac(a2-3)Gal(b1-4)Glc
# How it was run: as §1
# [43] = molecular target: Neu5Ac(a2-8)Neu5Ac(a2-3)[GalNAc(b1-4)]Gal(b1-4)Glc
# How it was run: as §1
binder,measurement,setting,value
Clec49 (Caenorhabditis elegans) (protein) MTRLTLLLFGLLGAATAQTCNTGGIYNEQFNRCYQYFTAPAQFSFAEQQCNLLGGHLASVQNGQENALLQSNAANSFKRSNYSDYWIGATDLETSGTWKWTDPSVTFDYSNWQLGEPQSGSDCAIQDKGDGTWSAIGCTSYRPYVCVTPVIMTATCPPITTPIPTTCPTPAPCPIKQCVPSCDQGWTYFSPTDFCYRVYHGEKFNDAEASCVLLGGHLASIHSLTENTFVNNIASCGIKEGKYEHLAWIGMRKVGQDWVWTDGTPSDYFNWAPKQPDNPKKELCVQTAPDLSHDKWYENWNNLECNEVMRAYICKKASIHN,glycan array binding signal (z-score),[1],6.67
same,glycan array binding signal (z-score),[2],0.061
same,glycan array binding signal (z-score),[3],2.31
same,glycan array binding signal (z-score),[4],-0.454
same,glycan array binding signal (z-score),[5],4.18
same,glycan array binding signal (z-score),[6],0.062
same,glycan array binding signal (z-score),[7],-0.399
same,glycan array binding signal (z-score),[8],0.226
same,glycan array binding signal (z-score),[9],-0.462
same,glycan array binding signal (z-score),[10],0.541
same,glycan array binding signal (z-score),[11],0.246
same,glycan array binding signal (z-score),[12],2.45
same,glycan array binding signal (z-score),[13],-0.394
same,glycan array binding signal (z-score),[14],-0.244
same,glycan array binding signal (z-score),[15],3.15
same,glycan array binding signal (z-score),[16],2.54
same,glycan array binding signal (z-score),[17],2.57
same,glycan array binding signal (z-score),[18],0.133
same,glycan array binding signal (z-score),[19],-0.488
same,glycan array binding signal (z-score),[20],-0.647
same,glycan array binding signal (z-score),[21],-0.612
same,glycan array binding signal (z-score),[22],0.322
same,glycan array binding signal (z-score),[23],-0.155
same,glycan array binding signal (z-score),[24],-0.484
same,glycan array binding signal (z-score),[25],-0.068
same,glycan array binding signal (z-score),[26],0.223
same,glycan array binding signal (z-score),[27],0.489
same,glycan array binding signal (z-score),[28],-0.119
same,glycan array binding signal (z-score),[29],0.571
same,glycan array binding signal (z-score),[30],1.48
same,glycan array binding signal (z-score),[31],-0.511
same,glycan array binding signal (z-score),[32],3.69
same,glycan array binding signal (z-score),[33],2.19
same,glycan array binding signal (z-score),[34],5.23
same,glycan array binding signal (z-score),[35],14.5
same,glycan array binding signal (z-score),[36],-0.075
same,glycan array binding signal (z-score),[37],0.372
same,glycan array binding signal (z-score),[38],-0.634
same,glycan array binding signal (z-score),[39],0.32
same,glycan array binding signal (z-score),[40],2.58
same,glycan array binding signal (z-score),[41],0.181
same,glycan array binding signal (z-score),[42],-0.326
same,glycan array binding signal (z-score),[43],-0.424
